± gives the standard deviation of the averaged measurements.
How the values were obtained:
Conditions in all cases: concentration: 10 µM; 24 h
[1] = system: HCC1569; assay: cell number relative to DMSO (% of DMSO); higher = more cells (less growth inhibition / toxicity)
Method in brief: (§1)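 HCC1569 and TDF cells (800 per well, 384-well plates, RPMI with 10% FBS) were treated with compounds at 10 µM for 24 h at 37 °C, in triplicate. Cells were fixed in 3.7% formaldehyde and stained with a rabbit anti-H1.0 antibody, an AlexaFluor 647 secondary and DAPI; six fields per well were imaged at ×10. H1.0 nuclear intensity or cell number is expressed as percent of the plate DMSO control, taking the median of replicates. HCC1569 values were smoothed for positional effects.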

[2] = system: TDF; assay: as above
Method in brief: as §1

[3] = system: TDF; assay: H1.0 immunofluorescence intensity relative to DMSO (% of DMSO); higher = stronger H1.0 induction, active = 120 or more
Method in brief: as §1

[4] = system: HCC1569; assay: H1.0 immunofluorescence intensity relative to DMSO (% of DMSO); higher = stronger H1.0 induction, active = 140 or more
Method in brief: as §1
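Wherever H1.0 immunofluorescence intensity relative to DMSO is given: TDF is a line of transformed human dermal fibroblasts of mesenchymal origin.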
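Wherever cell number relative to DMSO is given: TDF denotes transformed human dermal fibroblasts of mesenchymal origin.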

SMILES	cell number [1]	cell number [2]	H1.0 immunofluorescence intensity [3]	H1.0 immunofluorescence intensity [4]
NC(=O)c1ccc(-c2nc(-c3ccc4c(c3)OCCO4)c(-c3ccccn3)[nH]2)cc1	97.4	108	94.2 (inactive)	122 (inactive)
CCCCCCCCCCCCCCCCCCCCCCCC(=O)O [Tetracosanoic acid]	99.5	104	98 (inactive)	104 (inactive)
N[C@@H](Cc1c[nH]c2ccc(O)cc12)C(=O)O [5-Hydroxy-L-tryptophan]	98.1	94.8	93 (inactive)	116 (inactive)
C=Cc1c(C)c2cc3[nH]c(cc4nc(cc5nc(cc1[nH]2)C(C)=C5CCC(=O)O)C(CCC(=O)O)=C4C)c(C)c3C=C [Protoporphyrin IX disodium]	103	86.7	100 (inactive)	100 (inactive)
NC(=S)NN=Cc1ncccc1N [3-amino-2-pyridinecarbaldehyde thiosemicarbazone]	77.2	41.7	113 (inactive)	99.1 (inactive)
CCN(CC)CCNC(=O)c1cc(S(C)(=O)=O)ccc1OC.Cl [Tiapride hydrochloride]	111	107	96.7 (inactive)	99.3 (inactive)
CC1(C)SC2C(NC(=O)COc3ccccc3)C(=O)N2C1C(=O)[O-] (configuration not stated) [Pencillin V]	100	101	87.4 (inactive)	112 (inactive)
CN1c2ccccc2C(=O)N2CCc3c([nH]c4ccccc34)C21 (configuration not stated) [Evodiamine]	61.2	9.57	165 (active)	123 (inactive)
O=C(O)COC(=O)Cc1ccccc1Nc1c(Cl)cccc1Cl [Aceclofenac]	104	101	95.3 (inactive)	103 (inactive)
CN(C)CCOC(c1ccccc1)c1ccccc1.Cl [Diphenhydramine.HCl]	106	103	100 (inactive)	107 (inactive)
NC(N)=NC(=O)c1nc(Cl)c(N)nc1N [Amiloride]	101	103	97.3 (inactive)	102 (inactive)
Cc1cccc(C)c1OCC(N)C(C)C.I (configuration not stated)	103	108	91.3 (inactive)	94.3 (inactive)
O=C(C=Cc1ccc(O)cc1)CC(=O)C=Cc1ccc(O)cc1 [bis-demethoxycurcumin]	82.7	98.6	92.7 (inactive)	104 (inactive)
COC12C(COC(N)=O)C3=C(C(=O)C(C)=C(N)C3=O)N1CC1NC12 (configuration not stated) [Mitomycin C]	73.2 ± 6	47.6 ± 1.8	105 (inactive)	96.2 (inactive)
C[N+](C)(C)CCOC(N)=O [Carbamylcholine]	103	107	93.3 (inactive)	99.8 (inactive)
COc1cc(C=CC(=O)c2ccc(O)cc2O)ccc1O [Homobutein]	95.5	101	92 (inactive)	100 (inactive)
C[C@H](N[C@@H](CCc1ccccc1)C(=O)O)C(=O)N1CCC[C@H]1C(=O)O.O.O	102	94.9	101 (inactive)	109 (inactive)
CC(CC(c1ccccc1)c1ccccc1)NC(C)(C)C.Cl (configuration not stated) [N-(tert-butyl)-4,4-diphenyl-2-butanamine hydrochloride]	97.9	97.5	99.1 (inactive)	101 (inactive)
Cn1cc(-c2ccc3nnc(C(F)(F)c4ccc5ncccc5c4)n3n2)cn1	102	96	96.1 (inactive)	101 (inactive)
CN1CCN(CCCN2c3ccccc3Sc3ccc(Cl)cc32)CC1.O=C(O)C=CC(=O)O.O=C(O)C=CC(=O)O [Prochlorperazine dimaleate]	83.7	105	110 (inactive)	157 (active)
NC(=O)c1cccc(N)c1 [3-aminobenzamide]	98.6	102	90.5 (inactive)	87.7 (inactive)
CC1=CC(=O)c2ccccc2C1=O [Menadione]	99.9	82.8	106 (inactive)	91.9 (inactive)
CN(C)CCOC(c1ccccc1)c1ccccc1.Cl [Diphenhydramine hydrochloride]	100	105	88.7 (inactive)	97 (inactive)
O=c1[nH]c2ccccc2n1CCCN1CCN(C(c2ccccc2)c2ccccc2)CC1 [Oxatomide]	98.3 ± 2.3	105 ± 7.4	90.8 (inactive)	101 (inactive)
CCCn1c(=O)c2[nH]c(-c3ccc(OCC(=O)Nc4ccc(C#N)cc4)cc3)nc2n(CCC)c1=O	105	114	96.6 (inactive)	102 (inactive)
Cc1ccc(Nc2nccc(N(C)c3ccc4c(C)n(C)nc4c3)n2)cc1S(N)(=O)=O [Pazopanib]	74.3	100	94.6 (inactive)	156 (active)
NC(C(=O)O)C1CC(Cl)=NO1 (configuration not stated) [Acivicin]	93.2	68.8	122 (active)	108 (inactive)

SMILES	cell number [1]	cell number [2]	H1.0 immunofluorescence intensity [3]	H1.0 immunofluorescence intensity [4]
CCCCCC(O)C=CC=CCCCCCCCCCC(=O)O (configuration not stated)	99.4	90.3	95.7 (inactive)	96.8 (inactive)
CC1=C(C(=O)O)N2C(=O)C(NC(=O)C(N)C3=CCC=CC3)C2SC1 (configuration not stated) [Cephradine]	100	115	93.5 (inactive)	88.5 (inactive)
CCCCCC(O)C=CC=CCC=CCCCC(=O)O (configuration not stated)	100	90.9	97 (inactive)	97.1 (inactive)
COc1cc2nc(N3CCN(C(=O)c4ccco4)CC3)nc(N)c2cc1OC.Cl [Prazosin hydrochloride]	91.9	99.8	93.6 (inactive)	106 (inactive)
COc1ccc(-c2coc3cc(O)cc(O)c3c2=O)cc1 [Biochanin A]	106	97.4	93.9 (inactive)	90.6 (inactive)
OCCn1cc(-c2cnc3nnn(Cc4ccc5ncccc5c4)c3n2)cn1	99.6	98.7	99 (inactive)	99.8 (inactive)
COc1cc(CNC(=O)CCCCCCC(C)C)ccc1O [Dihydrocapsaicin]	96.7	101	91.1 (inactive)	97 (inactive)
Cl.O[Si](CCCN1CCCCC1)(c1ccc(F)cc1)C1CCCCC1 (configuration not stated) [Hexahydro-sila-difenidol hydrochloride, p-fluoro analog]	97.5	88.2	102 (inactive)	105 (inactive)
CCC=CCC=CCC=CCCCCCCCCCCCC(=O)O [Docosatrienoic acid]	101 ± 2.4	97.7 ± 10	100 (inactive)	102 (inactive)
COc1ccc(-c2cc(=O)c3c(O)c(OC)c(OC)cc3o2)cc1O	68.2	80.2	102 (inactive)	139 (inactive)
COc1cc(/C=C/C(=O)O)ccc1O [Ferulic acid]	102	97.3	101 (inactive)	92.2 (inactive)
CCCCCCCCCCCCCC(=O)NC(C)C(O)c1ccccc1 [L-erythro MAPP]	97.3	103	98 (inactive)	108 (inactive)
CCCCCCCCC=CCC=CCC=CCCCC(=O)NCCO [Mead ethanolamide]	104	95.8	108 (inactive)	96.2 (inactive)
CC(N)(Cc1ccc(O)cc1)C(=O)O [L-alpha-Methyl-p-tyrosine]	107	111	92.6 (inactive)	90.6 (inactive)
O=C1NC(c2cccc([N+](=O)[O-])c2)=CCN1c1ccccc1O	104	104	95.6 (inactive)	94.9 (inactive)
Nc1ccc(C(=O)Nc2cccc(-c3nc(N4CCOCC4)c4oc5ncccc5c4n3)c2)cn1 [PIKfyve Inhibitor]	63.9	56.2	112 (inactive)	151 (active)
Cc1c(Cl)cccc1Nc1ccccc1C(=O)O [Tolfenamic acid]	105	105	104 (inactive)	95 (inactive)
CC(=O)NC(CS)C(=O)O (configuration not stated) [N-Acetyl-Cysteine]	102	95.1	96.3 (inactive)	90.6 (inactive)
CC(C)(C)c1nc2c3cc[nH]c(=O)c3c3cc(F)ccc3c2[nH]1	110	103	87 (inactive)	101 (inactive)
COc1ccc2c(c1)c(CC(=O)Nc1ccc(NC(C)=O)cc1)c(C)n2C(=O)c1ccc(Cl)cc1 [N-(4-acetamidophenyl)indomethacinamide]	78.7	70.1	134 (active)	149 (active)
CCCc1nc(C)c2c(=O)nc(-c3cc(S(=O)(=O)N4CCN(CC)CC4)ccc3OCC)[nH]n12 [Vardenafil]	105	108	91 (inactive)	100 (inactive)
COc1ccc(-c2cc(=O)c3ccc(O)cc3o2)cc1 [Pratol]	98.5	87.4	94 (inactive)	105 (inactive)
CC(O)(P(=O)([O-])O)P(=O)([O-])O [Etidronate]	101	106	102 (inactive)	111 (inactive)
COC(=O)C=Cc1cc(O)ccc1O [2,5-Dihydroxycinnamic acid methyl ester]	104	103	91.7 (inactive)	93.6 (inactive)
COc1ccc(Br)cc1S(=O)(=O)NC(=O)/C=C/c1ccccc1Cc1ccc2ccccc2c1	98.1	103	90.2 (inactive)	103 (inactive)
CC(=O)SCC(Cc1ccccc1)C(=O)NCC(=O)OCc1ccccc1 (configuration not stated) [Racecadotril]	103	117	91.5 (inactive)	104 (inactive)

From the supplement of paper PMC7156485
